Results on 7 compounds are retold here after PubChem BioAssay (NCATS).

Inconclusive results are not listed. Active and inactive are the calls of the source. Unless noted, calls come from the whole dose curve; as a rule, active = well fitted curve in the direction sought with a large enough effect; inconclusive = small, poorly fitted or top-dose-only effect, or another doubt; inactive = no such curve, though single readings can be large; an effect the other way counts as inactive or inconclusive.

Experiment [1] is described as follows: qHTS drug screen for cell cycle checkpoint inhibitors in PARPi-resistant BRCA-mutant ovarian cancer cell lines. (AID 1963452; calls by dose curve). As to conditions: PEO1/OlaR viability, CellTiter-Glo luminescence, 96 h, stronger effect = lower value. The procedure, abridged: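 PEO1, PEO4 and PEO1/OlaR ovarian cancer cells, 600 per well, exposed 96 h at 37C to a dilution series. Viability read by CellTiter-Glo luminescence, normalized to DMSO and empty wells; activity summarized as Z-AUC.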

The nature of experiment [2]: qHTS for identification of novel therapeutic agents for treatment of microphthalmiaassociated transcription factor (MiT) renal cell carcinoma (RCC) (AID 1963991). The conditions noted are these: CellTiter-Glo, 48 h, stronger effect = lower value. The procedure, abridged:
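Three TFE3-fusion RCC lines (UOK109, UOK124, UOK145), 500 cells/well in complete medium, were treated with MIPE 4.0 compounds for 48 hours at 37 C. Viability was by CellTiter-Glo luminescence, normalized to DMSO (100%) and empty wells (0%); curves fitted over 11 concentrations.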

Experiment [3] addresses Cytochrome P450 2C19 (Homo sapiens) (UniProt P33261). The experiment can be described thus: qHTS for inhibitors of CYP2C19 against the NCATS DSHEA and TCM libraries (AID 1919974).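 Note: luminescence from luciferin released by CYP2C19 oxidation of a pro-luciferin substrate.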 Note: potency is the fitted concentration of half-maximal effect. As to conditions: CYP2C19 enzyme inhibition, luminescence qHTS; series mostly up to 34.1 µM. The procedure, abridged: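 Luminescent P450-Glo format: compounds preincubated 15 min with enzyme and luciferin substrate, reaction run 30-45 min after NADPH regeneration solution. Intraplate controls: ketoconazole for CYP3A4 and CYP2C19, sulfaphenazole for CYP2C9.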

The nature of experiment [4]: KB-3-1 P-gp reporter qHTS against the NCATS DSHEA and TCM libraries (AID 1919975). Note: 0% is about no effect. The conditions noted are these: KB-3-1 parental cells, CellTiter-Glo luminescence viability, 72 h; series mostly up to 26.1 µM. The procedure, abridged: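 Cell viability by CellTiter-Glo luminescence following ~72 h compound exposure (concentration-response). Uses parental, non-P-gp-overexpressing KB-3-1 line, 500 cells/well in DMEM/10% FBS, attached ~4 h before dosing.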

Experiment [5] concerns the target Cytochrome P450 1A2 (Homo sapiens) (UniProt P05177). The experiment can be described thus: qHTS for inhibitors of CYPIA2 against the NCATS DSHEA and TCM libraries (AID 1919976).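 Note: light from luciferin formed by CYP1A2 from a pro-luciferin substrate; % is set by controls: 0 for no effect and ±100 for the full control effect.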 As to conditions: recombinant CYP1A2 enzyme activity, luminescence; series mostly up to 37 µM. The procedure, abridged:
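Human CYP1A2 with pro-luciferin substrate (typically 100 mM KPO4), 15 min preincubation with compound, then 1x NADPH regeneration for 30-45 min at room temperature in the dark. Luciferin quantified by luciferase luminescence; furafylline intraplate control.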

Experiment [6] is described as follows: qHTS Counterscreen for compound interference against the NCATS DSHEA and TCM libraries (AID 1919978).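 Note: compounds preincubated with 1 µM D-luciferin or buffer before detection reagent; % of control where 0% means no effect.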 The conditions noted are these: firefly luciferase detection reagent interference, luminescence. The procedure, abridged: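 With 1 uM D-luciferin or phosphate buffer only, compounds at final 19.5 nM–39.8 uM were incubated for 15 min at room temperature. Luciferase detection reagent was then added, and luminescence was measured after a further 30 min at room temperature.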

The nature of experiment [7]: Dual reporter qHTS for agonist of Pregnane X Receptor (hPXR) against the NCATS DSHEA and TCM libraries: Fluorescence readout (AID 1920058). Note: 0% is about no effect. As to conditions: PXR dual reporter cells; series mostly up to 40 µM. The procedure, abridged: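 hPXR-Luc HepG2 cells, 2000/well in charcoal-stripped serum, attached 5 h, dosed for ~24 h at 37 °C. Fluorescence read is CellTiter-Fluor viability (Ex/Em 405/540 nm); rifampicin positive, tetraoctyl ammonium bromide (92 µM) cytotoxicity controls.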

Experiment [8] deals with Nuclear receptor subfamily 1 group I member 2 (Homo sapiens) (UniProt O75469). The experiment is described as follows: Dual reporter qHTS for agonist of Pregnane X Receptor (hPXR) against the NCATS DSHEA and TCM libraries: Luminescence readout (AID 1920059). Note: 0% is about no effect. The conditions noted are these: hPXR dual reporter cells, luciferase luminescence agonist; series mostly up to 40 µM. The procedure, abridged:
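Luminescent PXR reporter read (ONE-Glo) after a CellTiter-Fluor viability read, following 24 h, 37C treatment of HepG2 cells stably carrying hPXR-Luc.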

For experiment [9] the target is unchanged. The experiment is described as follows: Dual reporter qHTS for antagonist of Pregnane X Receptor (hPXR) against the NCATS DSHEA and TCM libraries: Luminescence Readout (AID 1920060).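 Note: HepG2 cells carrying hPXR luciferase reporter stimulated with rifampicin at 2 µM; 0% is about no effect.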 The conditions noted are these: hPXR dual reporter cells, luciferase luminescence, antagonist mode; series mostly up to 40 µM. The procedure, abridged:
(§1)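 hPXR-Luc HepG2 cells exposed 24 h at 37 C to compounds with 2 uM rifampicin in antagonist mode; luciferase luminescence measured by ONE-Glo, with CellTiter-Fluor viability read beforehand.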

The nature of experiment [10]: Dual reporter qHTS for antagonist of Pregnane X Receptor (hPXR) against the NCATS DSHEA and TCM libraries: Fluorescence Readout (AID 1920061). Note: 0% is about no effect. As to conditions: PXR dual reporter cells, antagonist mode; series mostly up to 40 µM. The procedure, abridged: as §1
The mark [11] stands for this setting: measured here: PEO1 parental Z-AUC.
Where [12] appears, read: TFE3-RCC UOK109 viability, measured here: UOK109 Z-AUC.
Setting [13] is: TFE3-RCC viability, measured here: UOK124 Z-AUC.
Where [14] appears, read: TFE3-RCC viability, measured here: UOK145 Z-AUC.

Sequence of Nuclear receptor subfamily 1 group I member 2 (Homo sapiens) (O75469 whole entry, looked up): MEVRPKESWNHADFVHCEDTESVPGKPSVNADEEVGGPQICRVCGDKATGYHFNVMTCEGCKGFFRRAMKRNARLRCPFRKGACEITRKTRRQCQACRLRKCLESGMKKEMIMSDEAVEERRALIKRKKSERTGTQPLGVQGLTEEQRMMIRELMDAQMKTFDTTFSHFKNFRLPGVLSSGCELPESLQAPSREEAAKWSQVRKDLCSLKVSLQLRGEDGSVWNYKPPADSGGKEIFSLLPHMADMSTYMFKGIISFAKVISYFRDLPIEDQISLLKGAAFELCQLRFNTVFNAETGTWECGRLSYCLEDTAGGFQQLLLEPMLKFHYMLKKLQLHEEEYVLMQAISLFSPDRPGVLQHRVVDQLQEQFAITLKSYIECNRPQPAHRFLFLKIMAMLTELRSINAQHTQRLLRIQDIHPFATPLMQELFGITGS
Sequence of Cytochrome P450 2C19 (Homo sapiens) (P33261 whole entry, looked up): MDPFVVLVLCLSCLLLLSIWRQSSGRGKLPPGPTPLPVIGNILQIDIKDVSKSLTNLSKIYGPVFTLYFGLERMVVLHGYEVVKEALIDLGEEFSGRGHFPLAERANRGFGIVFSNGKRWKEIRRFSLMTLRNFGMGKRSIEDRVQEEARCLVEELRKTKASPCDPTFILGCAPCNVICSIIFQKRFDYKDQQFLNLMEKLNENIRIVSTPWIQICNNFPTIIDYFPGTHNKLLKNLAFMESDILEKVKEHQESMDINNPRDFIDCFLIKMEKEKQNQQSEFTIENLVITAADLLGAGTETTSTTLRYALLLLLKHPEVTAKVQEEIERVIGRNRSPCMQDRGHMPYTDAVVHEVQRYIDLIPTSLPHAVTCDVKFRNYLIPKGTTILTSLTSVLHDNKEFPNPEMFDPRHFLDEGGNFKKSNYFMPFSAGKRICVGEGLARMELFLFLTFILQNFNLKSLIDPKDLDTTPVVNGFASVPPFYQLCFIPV
Sequence of Cytochrome P450 1A2 (Homo sapiens) (P05177 whole entry, looked up): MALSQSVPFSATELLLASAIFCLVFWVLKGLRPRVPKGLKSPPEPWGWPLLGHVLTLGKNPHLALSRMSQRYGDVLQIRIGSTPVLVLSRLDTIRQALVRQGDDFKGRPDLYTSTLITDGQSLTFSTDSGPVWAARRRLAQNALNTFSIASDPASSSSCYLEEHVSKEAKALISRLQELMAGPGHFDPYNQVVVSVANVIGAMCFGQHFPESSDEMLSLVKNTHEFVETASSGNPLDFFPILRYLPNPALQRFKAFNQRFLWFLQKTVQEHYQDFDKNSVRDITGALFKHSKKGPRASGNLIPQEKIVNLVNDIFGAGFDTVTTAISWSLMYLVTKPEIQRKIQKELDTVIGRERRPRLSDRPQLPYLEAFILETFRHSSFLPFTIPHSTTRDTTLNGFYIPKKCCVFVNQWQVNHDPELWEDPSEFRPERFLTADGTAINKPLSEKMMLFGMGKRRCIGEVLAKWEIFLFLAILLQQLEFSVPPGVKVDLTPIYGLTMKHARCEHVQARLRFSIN

As for `N[C@@H](Cc1ccc(O)c(O)c1)C(=O)O`, the results for the Z-AUC in experiment [1], in [1] (setting [11]) and in experiment [1] (measured here: PEO4 Z-AUC) were -0.0147 (inactive), 0.128 and 0.735, respectively. Also, the z-score in experiment [2] (setting [12]) is 0.912; in [2] (setting [13]), 0.453; in experiment [2] (setting [14]) it was 0.282.

Take `Nc1nc(=S)c2[nH]cnc2[nH]1`: the Z-AUC in experiment [1] was 0.0206 (inactive); in experiment [1] (setting [11]), -0.887; in experiment [1] (measured here: PEO4 Z-AUC) it was -1.01.

As for `NNC(=O)c1ccncc1`, the Potency in [3] is 12.6 µM (active). In addition, in experiment [4], the Potency entry was “inactive”. Besides, the result in experiment [5], in experiment [7], in experiment [8], in [9] and in experiment [10] was inactive. For the same compound, in experiment [6], the max response was 1.88% (inactive). Further, the Z-AUC in experiment [1] was 0.416 (inactive); in experiment [1] (setting [11]) it was 1.78; in experiment [1] (measured here: PEO4 Z-AUC), 1.56. Further, the z-score came out at 1.86 in [2] (setting [12]), 0.222 in experiment [2] (setting [13]) and 0.436 in experiment [2] (setting [14]).

As for `CC(C)(C)NC(=O)[C@H]1CC[C@H]2[C@@H]3CC[C@H]4NC(=O)C=C[C@]4(C)[C@H]3CC[C@]12C`, the Z-AUC in [1] is 1.47 (inactive); in experiment [1] (setting [11]), 1.04; in experiment [1] (measured here: PEO4 Z-AUC), 1.46.

Take `OCc1ccc(-c2nn(Cc3ccccc3)c3ccccc23)o1`: the Z-AUC is 0.562 (inactive) in experiment [1], 1.06 in experiment [1] (setting [11]) and 0.997 in [1] (measured here: PEO4 Z-AUC).

For `O=C(O)c1cccnc1`, the Potency entry in experiment [3] and in experiment [4] was “inactive” throughout. Also, the call in experiment [7], in experiment [8], in experiment [9] and in experiment [10] was inactive. For the same compound, the Z-AUC is 0.136 (inactive) in experiment [1], -0.782 in experiment [1] (setting [11]) and -0.146 in [1] (measured here: PEO4 Z-AUC). Besides, the figures for the z-score in experiment [2] (setting [12]), in [2] (setting [13]) and in experiment [2] (setting [14]) were 0.704, 0.528 and 0.253, respectively.

With `CO[C@@H]1[C@@H](OC(N)=O)[C@@H](O)[C@H](Oc2ccc3c(O)c(NC(=O)c4ccc(O)c(CC=C(C)C)c4)c(=O)oc3c2C)OC1(C)C`, the Z-AUC is -0.0911 (inactive) in experiment [1], 0.276 in [1] (setting [11]) and 0.63 in experiment [1] (measured here: PEO4 Z-AUC). The z-score in [2] (setting [12]) turned out to be 0.755; in [2] (setting [13]), 0.269; in experiment [2] (setting [14]), 0.567.
